This is a sample that favours compounds with a hit; in the whole collection about 3.3% have one here.
Sm TGR inh: qHTS Assay for the Inhibitors of Schistosoma Mansoni Peroxiredoxins | Schistosoma mansoni thioredoxin glutathione reductase (TGR), Q962Y6 | purified TGR, DTNB reduction, TNB absorbance 405 nm | Potency, µM (top dose mostly 114 µM), for inactives: top-dose activity change, negative = inhibition, most hits filed as inhibitors | 360,000 compounds, 3% hits | AID 485364, 2010; also: % is scaled to controls: 0 for no effect and ±100 for the full control effect; nearly all actives have a fitted effect of over 60% in size
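TGR 20 nM + NADPH 100 uM (dispensed conc.), cpd preinc 15 min RT; start with NADPH (500 uM addition) then DTNB (15 mM addition). Kinetic TNB absorbance, 405 nm filter. Four-parameter Hill fit across titration.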
RE007 growth inh: qHTS Assay for Inhibitors of the HIV-1 protein Vpr; Potency, µM (titrated, usually from 92.2 µM), for inactives: at the highest dose activity change, negative = less growth, actives largely listed as inhibitors; S. pombe RE007 Vpr strain, BacTiter-Glo ATP luminescence, 24 h; 360,000 compounds, 0.21% hits; active = well fitted falling curve with a large enough effect; inconclusive = small, poorly fitted or top-dose-only effect; inactive = no such curve, though single readings can be large or run the other way; also: % is scaled to controls: 0 for no effect and ±100 for the full control effect; nearly all actives have a fitted effect of over 50% in size
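Fission yeast strain RE007, carrying one chromosomally integrated HIV-1 vpr copy, was seeded at OD 0.01 in PMG+AL medium with 23 nL pinned compound. After 24 h at 30 °C and 99% humidity, viability was read by BacTiter-Glo luminescence.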
SARS PLP yeast: qHTS of Yeast-based Assay for SARS-CoV PLP; S. cerevisiae expressing SARS-CoV PLpro, growth rescue; Potency, µM (series often up to 32.9 µM), for inactives: at the highest dose activity, positive = growth rescue, hits mostly activators; 330,000 compounds, 0.19% hits; AID 485353, 2010; calls by dose curve; also: 0% is about no effect; nearly all actives have a fitted effect of over 55% in size
AmpC detergent: qHTS Inhibitors of AmpC Beta-Lactamase (assay with detergent). 370,000 compounds, 0.041% hits. AmpC hydrolysis of nitrocefin, absorbance 480 nm, 0.01% Triton. Potency, µM (highest dose often 114 µM), for inactives: at the top dose activity change, negative = inhibition, actives largely listed as inhibitors. P00811. AID 485294, 2010;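 also: 0% = no-compound wells and -100% = no-enzyme wells; nearly all actives have a fitted effect of over 25% in size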
Target sequence (P00811 whole entry, looked up): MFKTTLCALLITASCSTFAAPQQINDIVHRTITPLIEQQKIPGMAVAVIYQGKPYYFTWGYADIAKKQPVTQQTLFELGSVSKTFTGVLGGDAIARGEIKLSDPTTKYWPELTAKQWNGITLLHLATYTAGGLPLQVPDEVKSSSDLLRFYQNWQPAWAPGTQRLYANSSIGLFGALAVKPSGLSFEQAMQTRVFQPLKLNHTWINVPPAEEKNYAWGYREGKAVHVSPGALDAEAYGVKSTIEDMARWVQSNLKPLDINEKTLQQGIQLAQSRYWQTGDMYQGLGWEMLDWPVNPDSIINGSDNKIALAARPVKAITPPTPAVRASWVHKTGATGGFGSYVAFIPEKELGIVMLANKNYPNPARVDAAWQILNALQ
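AmpC (5.3 nM in the dispensed reagent) in 20 mM phosphate pH 7.0 with 0.01% (detergent screen) or 0.0001% Triton X-100 was preincubated with compounds for 15 min at room temperature. Nitrocefin was then added from an 800 uM solution, and hydrolysis was followed at 480 nm.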
AmpC no deterg: qHTS Inhibitors of AmpC Beta-Lactamase (assay without detergent) | P00811 | AmpC nitrocefin hydrolysis, absorbance 480 nm, 0.0001% Triton | Potency, µM (doses to about 57.1 µM), inactives show top-dose activity change, negative = inhibition, hits mostly inhibitors | 330,000 compounds, 0.52% hits | AID 485341, 2010;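 also: plate controls were no compound for no effect and no enzyme for full effect; nearly all actives have a fitted effect of over 20% in size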
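20 mM phosphate pH 7.0 + 0.01% (detergent screen) or 0.0001% Triton X-100; 5.3 nM AmpC reagent; cpd preinc 15 min RT; nitrocefin (800 uM stock) to start; A480 q20 s × 4 min; Activity was normalised to no-enzyme and no-compound control wells.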
TbPYK inhibitor: qHTS of Trypanosoma Brucei Inhibitors. pyruvate kinase (Trypanosoma brucei), Q57TT1. 410,000 compounds, 0.12% hits. Potency, µM (series often up to 76.8 µM), for the others: at the top dose activity, negative = inhibition, usual class: inhibitors. TbPYK enzyme, Kinase-Glo Plus ATP luminescence, 45 min; also: % is scaled to controls: 0 for no effect and ±100 for the full control effect; nearly all actives have a fitted effect of over 50% in size
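Quantitative HTS: titrated library compounds versus trypanosomal pyruvate kinase in TEA buffer (pH 7.2) containing KCl, MgCl2, BSA and Tween-20. Reactions were initiated with ADP, 130 uM final. Kinase-Glo Plus luminescence was read after 45 min at RT.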
An asterisk follows results filed as active; ? = inconclusive; . = no result shown; ! = not active in a repeat; [ ] = another dose, or the depositor's remark. Unless noted, calls follow the shape of the dose curve; as a rule, active = well fitted curve in the direction sought with a large enough effect; inconclusive = small, poorly fitted or top-dose-only effect, or another doubt; inactive = no such curve, though single readings can be large; an effect the other way counts as inactive or inconclusive. Potency is read from the fitted curve at half-maximal effect.

SMILES	Sm TGR inh	RE007 growth inh	SARS PLP yeast	AmpC detergent	AmpC no deterg	TbPYK inhibitor
CCOC(=O)C1=C(C)NC(C)=C(C(=O)OCC)C1c1ccc(C)o1	?	10%	1%	-14%	22%	2%
CC(C)(C)OC(=O)N1CCC(c2c(C(=O)NCc3ccco3)cnn2-c2ccccc2)CC1	-9%	.	.	3%	.	-2%[15.4 µM]
Cc1ccc(N2CCN(C(=O)c3cnn(-c4ccc(C)c(C)c4)c3C3CCNCC3)CC2)c(C)c1	-5%	.	.	4%	.	6%
Cc1cc(=O)[nH]c(N/N=C/C2=C(N3CCOCC3)C(=C\c3ccc(Cl)cc3)/CC2)n1	25µM*	-7%	-30%	-4%	-38%	-9%
COc1ccc(C)c2sc(NC(=O)C3=COCCO3)nc12	0%	.	-17%	?	40µM*	.
Cc1oc(-c2ccc(Cl)cc2)nc1CN1CCC(C(=O)NCCCN2CCCC(C)C2)CC1 (stereo not given)	2%	-6%	23%	-3%	67%	2%
O=C(/C=C/c1ccco1)N(Cc1ccccc1F)C1CCS(=O)(=O)C1 (stereo not given)	10µM*	0%	-7%	-11%	4%	-5%
CCNC(=S)Nc1cccc([N+](=O)[O-])c1	-31%	.	16%	-4%	-5%	.
CCCn1nc([N+](=O)[O-])c(C(C#N)c2nc3ccccc3o2)c(Cl)c1=O (stereo not given)	2.2µM*	-12%	-24%	0%	-43%	5%
O=C(Cn1c(=O)oc2cc(S(=O)(=O)N3CCCCCC3)ccc21)NC1CCCCCCC1	0%	-2%	1%	?	-24%	1%
O=C(Nc1cccc(NC(=O)c2cccs2)c1)c1ccc(Br)o1	-28%	-6%	-3%	-7%	25µM*	7%
O=C(CCS(=O)(=O)c1ccccc1)Nc1ncc([N+](=O)[O-])s1	45µM*	-7%	-10%	?	-3%	1%
COc1ccc(NC(=S)NC(=O)c2cccnc2)cc1	22µM*	-4%	-5%	-8%	-20%	1%
Cc1ccc(C2Cc3cc(O)c(O)cc3CN2)cc1 (stereo not given)	.	-7%	.	.	.	6%
C[C@H](/C=C/[C@H](C)C(C)(C)O)[C@H]1CC[C@H]2/C(=C/C=C3C[C@@H](O)C[C@H](O)C3)CCC[C@]12C	.	.	.	.	.	7%
CC1CCN(Cc2c(O)ccc3c2O/C(=C\c2ccco2)C3=O)CC1	1µM*	-11%	-19%	2%	25%	-10%
CCc1ccc(CNC(=O)C2CCCN(c3nnc(C)c4c(C)n(-c5ccc(OC)cc5)nc34)C2)cc1 (stereo not given)	-3%	.	.	22%	.	1%
CCCSc1nnc(N2C(=O)C(O)=C(C(=O)c3ccco3)C2c2ccccc2F)s1 (stereo not given)	7.1µM*	-6%	0%	-5%	-43%	-27%
O/C=c1\ccc2cccc3nc(C(F)(F)F)nc1c23	3.2µM*	-11%	0%	1%	13µM*	5%
NN1C(=O)/C(=C\c2ccco2)SC1=S	11µM*	?	-3%	-5%	-27%	-8%
CCn1nc(/C=C/c2ccccc2)nc2c(=O)n(C)c(=O)nc1-2	-35%	28µM*	0%	-6%	-27%	-10%
O=C(C1CCCN(S(=O)(=O)c2cccc3nsnc23)C1)N1CCN(c2ccccc2Cl)CC1 (stereo not given)	-2%	.	.	5%	.	-6%
CC1(C)Cc2c(c(N3CCOCC3)nc3sc4c(NCc5ccccc5)nnnc4c23)CS1	-16%	8%	3%	?	-16%	-10%
Cc1ccc(S(=O)(=O)CCC(=O)Nc2ccccc2Cl)cc1	-3%	-9%	1%	1%	-1%	-6%
COc1cc(CN2CCN(c3cccc(C)c3C)CC2)cc(OC)c1O	32µM*	0%	1%	-10%	7%	10%
SMILES	Sm TGR inh	RE007 growth inh	SARS PLP yeast	AmpC detergent	AmpC no deterg	TbPYK inhibitor
O=C(CN1C(=O)COc2ccccc21)N1CCC2(CC1)OCCO2	6%	-8%	6%	?	-19%	-4%
O=C(CCCC(=O)OCC(=O)c1ccc(Cl)cc1Cl)Nc1cc(C(F)(F)F)ccc1Cl	89µM*	-12%	3%	-3%	-21%	1%
CCOC(=O)Cn1c(=O)n(-c2ccccc2OC)c2nc(-c3ccc(C(C)C)cc3)nc(C(N)=O)c21	2%	.	.	-4%	.	0%
CC1Oc2ccccc2N(CC(=O)NCCCN2CCOCC2)C1=O (stereo not given)	3%	-3%	2%	5%	-1%	-1%
CN(c1ccc(Cl)cc1)S(=O)(=O)c1nnc(NC(=O)c2ccco2)s1	20µM*!	-8%	-3%	3%	-30%	-5%
COCCN(Cc1ccco1)C(=O)c1cc2c(Cl)nc3ccc(C)cc3c2s1	-4%	.	.	2%	.	-2%
CC1(C)Cc2c(c(N3CCOCC3)nc3sc4c(NCc5ccco5)nnnc4c23)CS1	40µM*	19%	-9%	-11%	-36%	-8%
CCc1cccc2c(-c3ccccc3)nc(SCC(=O)Nc3ccc(OC)cc3)nc12	-5%	.	.	?	.	0%
COc1ccc(C(=O)Nc2ccccc2C(=O)NCc2cccnc2)cc1OC	1%	5%	0%	3%	-6%	2%
N#CC1CC(c2ccccc2)Nc2cc(Cl)ccc2N1 (stereo not given)	-22%	.	-7%	?	11µM*	0%
O=C(NCCc1ccccc1)c1ccc2c(c1)N(Cc1ccccc1)C(=O)CS2=O (stereo not given)	7%	-14%	-2%	?	5µM*	-6%
Cc1cc(N2C(=O)C=CC2=O)c([N+](=O)[O-])cc1C	0.71µM*	?	-78%	-15%	-35%	28µM*
Cc1ccc(C2C(C#N)=C(N)SC(N)=C2C#N)cc1	?	11%	8%	?	-48%	-11%
Cc1cc(C)cc(N2CCn3c2nc2c3c(=O)n(Cc3ccc(Cl)cc3)c(=O)n2C)c1	-3%	.	.	-2%	.	4%
Cc1ccc(NC(=O)C2(S(=O)(=O)c3ccc(C)cc3)CC2)cc1	19%	-2%	3%	?	-22%	2%
Cc1cc(=O)n2c3c(sc2n1)C(=O)N(Cc1ccccc1)C3=O	1.1µM*	.	-13%	-10%	-22%	.
O=C(c1cccn1-c1nnc(N2CCCCC2)s1)N1CCN(c2ccc(Cl)cc2)CC1	11%	.	.	7%	.	5%[15.4 µM]
CN(C)S(=O)(=O)c1cccc(NC(=O)COC(=O)/C=C/c2ccco2)c1	?	21%	-12%	-9%	-16%	-23%
CCCS(=O)(=O)c1c(S(=O)(=O)CCC)c2c(C)cccn2c1C(=O)OC	10µM*	3%	3%	?	3%	-10%
Cc1ccc(-c2nc(CS(=O)CC(=O)NC(C)CCc3ccccc3)c(C)o2)cc1 (stereo not given)	8.9µM*	6%	-9%	-3%	184%	0%

Source: PubChem
